# Many of the other results were omitted from the sample, so hits are more common in it than they were.
# 14-3-3 PPI = 14-3-3 gamma protein interaction modulation; AID 422; inhibition, % at 40 µM; P61981; FP, 14-3-3gamma / TMR-pS259-Raf peptide binding; 160,000 tested, 0.19% active; in the data active means inhibition above about 30%;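 further: 0% = protein plus tracer without compound and 100% = blank with tracer alone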
# Target sequence (P61981 whole entry, looked up): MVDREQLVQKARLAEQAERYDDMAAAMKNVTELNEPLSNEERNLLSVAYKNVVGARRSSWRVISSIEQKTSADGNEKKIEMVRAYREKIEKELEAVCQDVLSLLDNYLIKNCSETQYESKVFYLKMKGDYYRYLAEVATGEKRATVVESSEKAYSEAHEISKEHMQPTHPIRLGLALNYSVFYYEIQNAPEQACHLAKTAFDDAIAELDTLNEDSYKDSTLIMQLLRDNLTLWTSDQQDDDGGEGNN
# * hit, by the source's call.
SMILES,14-3-3 PPI
CC(=O)N1CC=C2C(C#N)=C(N)C(C#N)(C#N)[C@H](c3ccoc3)[C@H]2C1,-8
CCOC(=O)c1ccc(Nc2nc(-c3cc4c(ccc5ccccc54)oc3=O)cs2)cc1,-104
Cc1ccc(-c2nc3cc(N=Cc4cc(Cl)ccc4O)ccc3o2)cc1,-7
COc1ccccc1-n1nnnc1SCc1cc2c(cc1Br)OCO2,50*
COc1ccc2c(c1)CN(Cc1ccc3c(c1)OCO3)CO2,9
CCSc1c(C(N)=O)ccc2c1C(=O)c1ccccc1C2=O,-42
N#Cc1ccc2ccccc2n1,-8
N#Cc1c(N=Cc2cc([N+](=O)[O-])ccc2O)sc2c1CCCC2,-13
COc1ccccc1C1CC(=O)C2=C(C1)NC(C)=C(C(=O)OC(C)C)C2c1ccc(O)cc1 (stereo not drawn),-5
COc1ccc(/C(O)=C2/C(=O)C(=O)N(CCCN(C)C)C2c2ccc(Cl)cc2)cc1OC (stereo not drawn),-6
O=C(Nc1cc(C(=O)Nc2ccc(S(=O)(=O)O)cc2S(=O)(=O)O)cc(C(=O)Nc2ccc(S(=O)(=O)O)cc2S(=O)(=O)O)c1)Nc1cc(C(=O)Nc2ccc(S(=O)(=O)O)cc2S(=O)(=O)O)cc(C(=O)Nc2ccc(S(=O)(=O)O)cc2S(=O)(=O)O)c1,32*
Cc1c(N)cccc1-c1nc2ccccc2s1,3
O=C1c2ccccc2C(=O)c2c(I)cccc21,3
C=CCn1c(=S)[nH]c2ccc(N3CCOCC3)cc2c1=O,-1
Cc1c(NC(=O)c2ccccc2)cc(S(=O)(=O)c2ccc(Cl)cc2)c(O)c1C,-12
COc1ccc2cc3cc(C(=O)N4CCCC4)oc3nc2c1,-3
O=C(NCc1ccccc1)c1cc2ccccc2s1,1
COc1cccc(-n2c(N)c(C(=O)Nc3ccccc3F)sc2=S)c1,-6
CCCCCCSc1nnc2c(n1)OC(c1ccsc1)Nc1ccccc1-2 (stereo not drawn),-36
CCOC(=O)C1=C(C)NC(C)=C(C(=O)OCC)C1c1ccc(-c2ccccc2)o1,40*
COc1ccc(N=Cc2cc(Cl)cc([N+](=O)[O-])c2O)cc1Cl,-20
CCOC(=O)C1=C(C(F)(F)F)Nc2nnnn2C1c1cc(OC)ccc1OC (stereo not drawn),-2
CN(C)CCNc1c([N+](=O)[O-])c(=O)oc2ccccc12,-7
CSc1nnc2c(n1)OC(c1ccccc1C)Nc1ccc(Br)cc1-2 (stereo not drawn),49*
CCN(C(=O)c1cc2cc3cc(OC)ccc3nc2o1)c1ccc(OC)cc1,13
SMILES,14-3-3 PPI
CC(=O)N1CCCc2cc(S(=O)(=O)NC(C(=O)NC3CCCCCC3)C(C)C)ccc21 (stereo not drawn),-7
COc1ccc(C=Nc2cccc(N=Cc3ccc(OC)c(OC)c3)c2)cc1OC,-79
CCCSc1nnc2c(n1)OC(c1cccc(OCC)c1OC)Nc1ccccc1-2 (stereo not drawn),-72
COC(=O)C1=C(C(=O)OC)C(c2cccc([N+](=O)[O-])c2)c2sc(=O)[nH]c2S1 (stereo not drawn),34*
Cc1ccc(OCC(=O)Nc2ncc(Cc3ccccc3)s2)cc1,2
CCCCNc1ncc(C(C)=O)c2ccccc12,0
Cc1csc(NC(=O)CSc2nsc(SCC(=O)Nc3nc(C)cs3)c2C#N)n1,75*
Cc1ccc(C)c(Nc2cc(C(=O)NCc3ccccn3)c3ccccc3n2)c1,8
CCCCSc1nnc2c(n1)OC(CC)Nc1ccc(Br)cc1-2 (stereo not drawn),-35
O=[N+]([O-])c1ccc(CC(O)c2ccc([N+](=O)[O-])cc2)cc1 (stereo not drawn),0
COc1cc2c(cc1OC)C(c1ccccc1)CN(CC(=O)c1ccc(Br)cc1)C2 (stereo not drawn),-22
Cc1ccc(NC(=O)C2C3C=CC4(O3)C2C(=O)N(Cc2ccc(Cl)cc2)C4C(=O)NC2CCCCC2)cc1Cl (stereo not drawn),-4
CCOc1cc(C2c3c(-c4ccc(OC)cc4)n[nH]c3C(=O)N2c2ccc(Br)cc2)ccc1O (stereo not drawn),4
N#Cc1c(N=Cc2ccc([N+](=O)[O-])cc2)sc2c1CCC2,135*
COc1ccc(OC)c(C2C3CN(C(C)C)CC=C3C(C#N)=C(N)C2(C#N)C#N)c1 (stereo not drawn),-27
COc1ccc(C=Nc2ccc3nc(-c4ccccc4)[nH]c3c2)cc1OC,-11
O=C1c2ccccc2C(=O)c2cc(Br)ccc21,-6
Fc1cccc(C2C=C(c3ccc(Cl)cc3)Nc3nnnn32)c1 (stereo not drawn),-1
COCCOC(=O)C1=C(C)NC(=O)NC1c1c(OC)ncnc1OC (stereo not drawn),-7
O=C(Nc1cccc(N=Cc2c(O)ccc3cc([N+](=O)[O-])ccc23)c1)c1ccc(F)cc1,-1
Cc1cc2c(N)cccc2nn1,44*
COc1cccc(C2C3=C(CC(c4ccc(C)cc4)CC3=O)Nc3ccccc3N2C(=O)C2CC2)c1 (stereo not drawn),5
S=c1[nH]sc(=S)[nH]1,-5
CNC(=O)c1ccc(CNS(=O)(=O)c2ccc(C)cc2)cc1,3
CCOC(=O)CN=C1CC(C)(C)CC2=C1Sc1ncnc(OC)c1N2,81*
SMILES,14-3-3 PPI
Cc1ccc(C2Nc3ccc4ccccc4c3C3=C2C(=O)CCC3)cc1 (stereo not drawn),-3
O=C1c2ccccc2C(=O)c2c(Br)cccc21,-2
O=C(CCCCCn1c(=S)[nH]c2ccc(Br)cc2c1=O)NCc1ccco1,-7
CCN(CC)S(=O)(=O)c1ccc2[nH]cc(C(=O)O)c(=O)c2c1,-1
CCc1ccc(NS(=O)(=O)c2cnc[nH]2)cc1,-4
COc1ccc(CNC(=O)c2ccc(NS(=O)(=O)c3cccs3)cc2)cc1,-15
CSc1ccc(-c2nc3cc(C)ccn3c2Nc2ccc3c(c2)OCO3)cc1,2
O=C1c2ccccc2-c2nc3cc4ccccc4cc3nc21,22
Fc1ccc(-c2csc(=Nc3ccccc3)n2Cc2ccccc2)cc1,-5
CCCS(=O)(=O)N1N=C(c2ccc(NS(C)(=O)=O)cc2)CC1c1ccccc1F (stereo not drawn),71*
Cc1nc(NCCc2ccccc2)c2c3c(sc2n1)CCC3,-10
O=C(CSc1nc2ccccc2o1)Nc1ccc(Cl)c(C(=O)O)c1,8
O=C(O)CCCCN1C(=O)c2ccccc2C1=O,-1
O=C1CCCC2=C1C1(O)C(=O)c3ccccc3C1(O)O2 (stereo not drawn),56*
CN(C(=O)c1ccc2c(c1N)C(=O)c1ccccc1C2=O)c1ccccc1,132*
CCN(CC)c1ccc(-c2cc(C#N)on2)cc1,41*
COc1ccc(C(=O)N2CCN(Cc3ccc(Br)cc3)CC2)cc1OC,-4
CS(=O)(=O)N1CCCC(C(=O)NCCN2CCOCC2)C1 (stereo not drawn),-6
COc1ccc2cc3cc(C(=O)N4CCC(N5CCCCC5)CC4)oc3nc2c1,46*
COc1ccc(NC(=O)C2=C(C)NC3=C(C(=O)CC(c4ccc(OC)c(OC)c4)C3)C2c2coc3ccccc3c2=O)cc1 (stereo not drawn),-16
CCSCCOC(=O)C1=C(C)NC2=C(C(=O)CC(c3ccccc3Cl)C2)C1c1ccc2c(c1)OCO2 (stereo not drawn),-9
Nc1c(C(=O)N2CCCC2)sc(=S)n1-c1ccccc1,-2
O=C1Nc2ccccc2Oc2cc([N+](=O)[O-])cc(Oc3ccccc3)c21,-79
Cc1cccn2cc(-c3cccc(NC(=O)c4cc5ccccc5oc4=O)c3)nc12,-5

# Assay outcomes: PubChem BioAssay, Emory University Molecular Libraries Screening Center
